Screens: PubChem, National Center for Advancing Translational Sciences (NCATS)
Sampled rows, rich in hits. Any-hit rate of the full collection: about 12%.
G9a block: blocks human histone lysine methyltransferase G9a; actives 8.8% (n = 350,000); Potency, µM (doses to about 102 µM), hits mostly inhibitors; Q96KQ7; G9a H3K9 monomethylation, AlphaScreen, 2 h; AID 504332; further: nearly all actives have a fitted effect of over 75% in size
Target sequence (Q96KQ7 913-1193 limits assumed): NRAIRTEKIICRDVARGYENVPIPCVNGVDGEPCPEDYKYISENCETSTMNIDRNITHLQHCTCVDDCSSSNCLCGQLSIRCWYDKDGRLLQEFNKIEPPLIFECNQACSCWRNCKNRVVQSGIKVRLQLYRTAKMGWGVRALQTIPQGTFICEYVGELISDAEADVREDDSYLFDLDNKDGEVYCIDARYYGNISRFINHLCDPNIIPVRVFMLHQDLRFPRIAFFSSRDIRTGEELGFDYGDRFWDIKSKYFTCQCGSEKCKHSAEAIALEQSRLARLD
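Methyltransferase reactions run at room temperature for 2 h (20 nM enzyme, 500 nM biotin-H3K9 peptide, 20 uM SAM) after a 15 min compound preincubation; product detected by AlphaScreen beads and anti-H3K9me1 antibody.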
BAZ2B block: blocks human BAZ2B. AlphaScreen BAZ2B-H3K14Ac peptide displacement. Q9UIF8. actives 4.4% (n = 360,000). AID 504333. Potency, µM (top dose mostly 114 µM), usual class: inhibitors; further: nearly all actives have a fitted effect of over 60% in size
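BAZ2B (50 nM) with biotin-H3(5-23)K14Ac peptide (50 nM) in PBS pH 7.4, 0.01% Tween-20, preformed 30 min, then compound 30 min at room temperature; top concentration 110uM. AlphaScreen streptavidin donor/nickel chelate acceptor beads (10 ug/mL final), 20 min dark, signal read.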
L3MBTL1 inh: blocks human L3MBTL1; actives 0.66% (n = 230,000); Potency, µM (top dose mostly 57.1 µM), actives largely listed as inhibitors; AID 485360; AlphaScreen L3MBTL1–H3K9me1 peptide binding; further: nearly all actives have a fitted effect of over 60% in size
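Read-out is AlphaScreen signal from streptavidin donor and nickel chelate acceptor beads (10 ug/mL final each) bridging L3MBTL1 (50 nM) and biotinylated K9-monomethylated H3(1-15) peptide (75 nM), after 30 min compound exposure at room temperature.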
JMJD2A Tudor inh: JMJD2A Tudor domain (human) inhibition; AlphaScreen JMJD2A-Tudor / H3K4me3 peptide binding; Potency, µM (top dose mostly 114 µM), actives largely listed as inhibitors; actives 4.4% (n = 390,000); AID 504339; further: nearly all actives have a fitted effect of over 50% in size
HP1b binding inh: inhibitors of HP1-beta chromodomain binding to methylated histone tails. P83916. AlphaScreen HP1-beta / biotin-H3K9me3 peptide binding. Potency, µM (doses to about 114 µM), actives largely listed as inhibitors. actives 0.56% (n = 390,000); further: nearly all actives have a fitted effect of over 70% in size
Target sequence (P83916 whole entry, looked up): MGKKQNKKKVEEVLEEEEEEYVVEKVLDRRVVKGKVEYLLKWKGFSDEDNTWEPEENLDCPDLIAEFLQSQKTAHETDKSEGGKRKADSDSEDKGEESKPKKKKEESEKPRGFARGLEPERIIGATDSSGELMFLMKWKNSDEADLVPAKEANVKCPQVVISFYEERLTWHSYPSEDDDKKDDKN
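HP1-beta protein (50 nM final) preincubated 30 min at room temperature with biotinylated H3(1-18)K9me3 peptide (50 nM) in PBS pH 7.4, 0.01% Tween-20, then compound added for 30 min. AlphaScreen streptavidin donor/nickel chelate acceptor beads (10 ug/mL final), 30 min dark, luminescence read.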
Sfp inh: inhibitors of Bacillus subtilis Sfp phosphopantetheinyl transferase; Potency, µM, hits mostly inhibitors; Biochemical Sfp PPTase activity, qHTS; Q9F4F7; actives 3.5% (n = 310,000);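 further: the enzyme is Sfp with the accession as filed and its product quenches rhodamine fluorescence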
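Buffer: 50 mM Hepes-Na pH 7.6, 10 mM MgCl2, 0.01% Nonidet P-40, 0.01% BSA. Enzyme 15 nM, pre-exposed to compound 15 min; substrates then added and fluorescence change tracked over 30 min.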
A number is an active result; 0 = inactive; ? = inconclusive; - = no result shown; [ ] = another dose, or the depositor's remark. The call rests on the fitted dose curve; in most records, active means well fitted curve in the direction sought with a large enough effect; inconclusive means small, poorly fitted or top-dose-only effect, or another doubt; inactive means no such curve, though single readings can be large; an effect the other way counts as inactive or inconclusive.

SMILES	G9a block	BAZ2B block	L3MBTL1 inh	JMJD2A Tudor inh	HP1b binding inh	Sfp inh
COc1ccc(OC)c(C2C(C#N)=C(N)Oc3cc(C)[nH]c(=O)c32)c1 (stereo not drawn)	0[2.33 µM]	0	0	?	0	0
O=C(CNC(=O)C1CCCCC1)OCC(=O)c1ccccc1	-	-	-	0	0	-
OC1OC[C@@H](O)[C@@H](O)[C@@H]1O (stereo partly drawn)	-	-	-	-	-	0
COc1cc(/C=C/C(=O)/C=C(O)/C=C/c2ccc(O)c(OC)c2)ccc1O	0[2.33 µM]	?	0	?	0	0
COc1ccc(/C=N/Nc2cc(C)nc3ccc(OC)cc23)c(OC)c1	45µM	0	0	?	0	50µM
COc1cc(CN2CCC(Cc3ccccc3)CC2)cc(OC)c1OC	-	79.4µM	0	25.1µM	?	0
O=C(Nc1ccc(Br)cc1F)c1ccc2nc(CCc3ccccc3)oc2c1	0	0	-	0	0	-
O=S(=O)(c1ccc(Cl)cc1)N1CN(CC2CCCO2)c2nc3ccccc3nc21 (stereo not drawn)	40µM	0	-	0	0	0
Cc1c(CN(C)C)c2c(n1Cc1ccccc1)C(=O)c1ccccc1-2	?	50µM	-	50µM	?	0
CCc1ccccc1NC(=O)Cc1c(C(=O)O)[nH]c2ccc(Cl)cc12	0	0	-	0	0	-
CN(c1ccccc1)c1ccc(/C=C(/CCC(=O)O)c2nc3ccccc3s2)cc1[N+](=O)[O-]	-	-	-	22.4µM	?	-
CNC(=S)N(Cc1ccco1)Cc1cc2cc3c(cc2[nH]c1=O)OCCO3	79µM	0	0	0	0	28µM
CCCC[C@@H](NC(=O)[C@@H](Cc1cn(C(=O)OC)c2ccccc12)NC(=O)[C@H](CC(C)(C)C)NC(=O)N1[C@H](C)CCC[C@@H]1C)C(=O)O	0	-	-	-	-	0
O=C(CCN1C(=O)C2C3CC(C(Br)C3Br)C2C1=O)OCC(=O)c1ccccc1 (stereo not drawn)	0	0	0	79µM	0	0
CCOc1ccc(-c2n[nH]c(=S)n2Cc2ccccc2)cc1	3.5µM	0	0	45µM	0	0
CCN1C(=O)/C(=C/N(C(C)=O)c2ccccc2)N(c2ccccc2)C1=S	?	0	-	0	0	0
CC(C)CSc1n[nH]c(N)n1	0	0	-	0	0	0
Cc1c(C)n(Cc2ccc(F)cc2)c2ccc(C(=O)Nc3ccc(Cl)cc3)cc12	0	0	-	0	0	-
Cc1ccc(-c2nnn(CC(=O)NCC3COCCO3)n2)o1 (stereo not drawn)	0	0	0	50.1µM	?	0
CCOC(=O)C1CCN(S(=O)(=O)c2cn(C)c(=O)n(C)c2=O)CC1	0	0	0	0	0	?
COc1cccc(Cc2nc3ccccc3nc2SCC(=O)NCCc2ccccc2)c1	?	0	-	0	0	-
Oc1ccc(Nc2nc(-c3cccs3)cs2)cc1	?	0	0	0	0	0
COC(=O)c1ccc(NC(=S)NNC(=O)c2ccccc2)cc1	-	0	0	0	0	?
Cc1ccccc1CN(C)CC(=O)Nc1cccc(S(=O)(=O)N(C)c2ccccc2)c1	0	0	0	79.4µM	0	0
COc1ccccc1C1CC(=O)Oc2cc(C)c(Cl)cc21 (stereo not drawn)	0	-	?	0	0	0
SMILES	G9a block	BAZ2B block	L3MBTL1 inh	JMJD2A Tudor inh	HP1b binding inh	Sfp inh
O=[N+]([O-])c1ccc(N/N=C2\CC3CC=CC23)c([N+](=O)[O-])c1 (stereo not drawn)	14µM	3.2µM	?	14µM	14µM	?
COc1cc(OC)c(NC(=O)N2CCc3c([nH]c4ccccc34)C2c2ccccc2F)cc1Cl (stereo not drawn)	?	0	-	?	0	-
Cc1ccc(O)c(C(=O)c2cnn(-c3ccccc3)c2)c1	0[2.33 µM]	0	-	15.8µM	0	0
Cc1nc2ccccn2c1C(=O)N/N=C/c1ccc([N+](=O)[O-])cc1	0	0	0	0	0	0
O=C(O)CCc1cc(I)c(O)c(I)c1	?	-	-	-	-	0
COC(=O)C1(CO)NC(c2ccc(C)cc2)C2C(=O)N(c3ccccc3)C(=O)C21 (stereo not drawn)	0	0	0	0	0	0
O=C(NCCCOc1cccc(CN2CCCCC2)c1)c1ccc(Cl)c(Cl)c1	10µM	?	0	3.5µM	?	0
CCOC(=O)c1c(-c2ccccc2)csc1NC(=O)c1cc(-c2ccc(Cl)cc2)on1	17.8µM	0	-	0	0	-
CCn1c(C)[n+](CCCS(=O)(=O)[O-])c2cc(Cl)c(Cl)cc21	?	0	0	?	0	0
NC(=O)COc1ccc(/C=C2\C(=O)ON=C2c2ccccc2)cc1	0[12.7 µM]	0	0	0	0	-
O=c1cc(CO)oc(CN2CCN(Cc3ccccc3)CC2)c1O	50µM	?	-	?	0	0
COC(=O)c1[nH]c2cc(C)ccc2c1NC(=O)CN1CCN(C(=O)c2ccco2)CC1	?	?	0	0	0	50µM
COc1ccc(Cn2nnnc2C(c2ccccc2)N2CCN(C3CCCC3)CC2)cc1 (stereo not drawn)	?	0	0	0[11.4 µM]	0	0
COc1ccc2c(c1)cc(CNc1ccc(OC)c(OC)c1)c(=O)n2CC(=O)Nc1ccc(F)cc1	2.8µM	?	-	0	0	-
CSc1ccc(CN2CCN(S(=O)(=O)Cc3ccccc3)CC2)cc1	89µM	0	-	5µM	?	0
Cc1ccc2c(c1)C(=O)c1c(C(=O)O)cccc1-2	0	0	0	0[11.4 µM]	0	0
CCOc1ccc(Nc2cc(C)nc3nc(C)nn23)cc1	89.1µM	0	0	0	0	0
COc1ccccc1/C=C/C(=O)NCC(=O)N/N=C(/C)c1ccc(Cl)cc1	0	0	-	0	0	0
COC1=C2C[C@H](C)C[C@H](OC)[C@@H](O)[C@@H](C)C=C(C)[C@H](OC(N)=O)[C@@H](OC)C=CC=C(C)C(=O)NC(=CC1=O)C2=O	-	-	-	?	0	-
O=C1CC(Nc2ccc(N3CCOCC3)cc2)C(=O)N1Cc1ccccc1 (stereo not drawn)	8.91µM	?	0[11.4 µM]	?	0	0
